Test results from PMC5540273 (PLoS ONE, 2017).

Key:
Settings in all cases: concentration: 1 μM, replicates: in singlicate; n = 1
PCTK2 = tested on: T1, PCTK2
T1 construct: gene CDK17

PCTK3 = tested on: T2, PCTK3
T2 construct: gene CDK18

PDGFRA = tested on: PDGFRA
PDGFRB = tested on: PDGFRB
PDPK1 = tested on: PDPK1
PFTAIRE2 = tested on: PFTAIRE2
PFTK1 = tested on: T3, PFTK1
T3 construct: gene CDK14

PHKG1 = tested on: PHKG1
PHKG2 = tested on: PHKG2
PIK3C2B = tested on: PIK3C2B
PIK3C2G = tested on: PIK3C2G
PIK3CA = tested on: PIK3CA
PIK3CB = tested on: PIK3CB
PIK3CD = tested on: PIK3CD
PIK3CG = tested on: PIK3CG
PIK4CB = tested on: T4, PIK4CB
T4 construct: gene PI4KB

PIKFYVE = tested on: PIKFYVE
PIM1 = tested on: PIM1
PIM2 = tested on: PIM2
PIM3 = tested on: PIM3
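Further: KINOMEscan kinase panel screen.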

Structure (SMILES)	%Inh (PCTK2) [%]	%Inh (PCTK3) [%]	%Inh (PDGFRA) [%]	%Inh (PDGFRB) [%]	%Inh (PDPK1) [%]	%Inh (PFTAIRE2) [%]	%Inh (PFTK1) [%]	%Inh (PHKG1) [%]	%Inh (PHKG2) [%]	%Inh (PIK3C2B) [%]	%Inh (PIK3C2G) [%]	%Inh (PIK3CA) [%]	%Inh (PIK3CB) [%]	%Inh (PIK3CD) [%]	%Inh (PIK3CG) [%]	%Inh (PIK4CB) [%]	%Inh (PIKFYVE) [%]	%Inh (PIM1) [%]	%Inh (PIM2) [%]	%Inh (PIM3) [%]
CN(c1ccc2c(c1)nc(NCc1ccccc1)n2C)c1ccnc(Nc2ccc(CS(C)(=O)=O)cc2)n1.Cl [GW811603]	0	0	99.8	100	0	38	0	8	0	0	0	0	41	0	29	26	50	0	0	0
Cc1cc(-c2ccnc(Nc3cccc(C#N)c3)n2)cc(C)c1O [GSK1440913]	55	43	4	60	0	24	18	27	15	0	24	1	0	47	67	97	90	0	0	0
NCCC(NC(=O)c1cc(Br)c(-c2ccnc3[nH]ccc23)s1)c1ccccc1.O=C(O)C(F)(F)F.O=C(O)C(F)(F)F (stereo not shown) [GSK1307810]	16	0	25	53	28	8	0	24	12	0	0	0	6	7	2	8	9	66	95.5	45
CN(C)CCNS(=O)(=O)c1ccc(-c2ccnc3[nH]ccc23)cc1 [GSK977620]	0	0	0	54	0	6	0	25	7	0	0	0	0	9	8	0	0	1	0	0
CN(c1ccc(F)c(NC(=O)c2cccc(OC(C)(C)C#N)c2Cl)c1)c1ccc2nc(NC(=O)C3CC3)sc2n1	0	0	97.8	100	36	11	0	7	0	15	30	0	9	0	5	0	50	0	14	6
CCn1c(-c2nonc2N)nc2c(-c3ccccc3)ncc(OCCCN)c21.O=C(O)C(F)(F)F.O=C(O)C(F)(F)F [GSK260205]	0	0	18	98.8	0	0	13	0	0	1	9	0	0	1	0	0	98.8	62	2	44
Cc1ccc(Nc2ccnc(Nc3ccc(C)c(F)c3)n2)cc1O.Cl [GW582868]	0	20	3	96.9	0	0	1	0	0	0	0	0	0	11	0	8	24	52	0	0
COc1cccc2c(-c3ccncc3)c(-c3ccc(F)cc3)nn12 [GW468513]	11	0	0	21	10	5	0	18	0	0	0	0	0	11	0	0	0	9	0	0
O=C(Nc1c(F)cccc1F)c1cc(C(=O)c2ccccc2F)c[nH]1 [GSK1326180]	0	0	0	14	0	10	20	0	0	0	0	0	0	0	0	0	0	0	0	0
Cl.Cl.NCC(NC(=O)c1cc(-c2cccnc2)c(-c2ccnc3[nH]ccc23)s1)c1ccccc1 (stereo not shown) [GSK1323434]	14	0	0	28	26	29	28	7	2	0	0	0	0	2	0	0	59	16	0	0
O=C(Nc1n[nH]c2nc(-c3ccccc3O)ccc12)C1CC1 [SB-711880]	5	15	0	0	0	5	0	17	100	14	0	0	0	0	17	24	30	0	0	0
COc1cc(Nc2ccnc3cc(-c4ccncc4)ccc23)cc(OC)c1OC.Cl [GW494610]	0	0	73	97.2	0	12	0	15	0	0	0	0	0	0	0	0	0	11	0	0
CCOc1nccc(-c2c(-c3ccc(F)cc3)ncn2C2CCNCC2)n1 [SB-249175]	5	17	13	8	6	0	20	0	0	23	1	9	0	18	45	3	7	0	3	5
COc1cc(Nc2nccc(N3CCC(NC(=O)Nc4ccc5c(c4)OCO5)C3)n2)cc(OC)c1OC (stereo not shown) [GSK1379766]	38	31	11	60	0	8	0	0	0	8	0	3	0	50	13	80	10	0	0	0
Nc1cccc(-c2ccc3c(N)n[nH]c3c2)c1 [GSK2193613]	19	4	9	29	0	13	30	0	11	0	0	0	40	2	0	0	0	11	0	0
Cc1ccc(NC(=O)c2cccc(N3CCCCC3)c2)cc1-c1ccc(C(=O)NCC2CC2)cc1 [GSK1917008]	0	26	34	98.7	5	28	33	0	0	0	45	1	0	25	0	11	0	15	0	0
Nc1ncc(-c2ccc3nccc(-c4ccncc4)c3c2)cc1S(=O)(=O)N1CCCCC1 [GSK1693850]	26	0	0	22	0	48	47	0	14	100	99.8	100	96.9	100	100	95.9	0	8	0	0
COc1cccc(NC(=O)NCCNc2ccnc(Nc3ccc(F)cc3)n2)c1 [GSK1379879]	0	0	0	53	0	6	18	0	0	0	10	0	0	0	0	0	8	13	0	0
CN(c1ccc(NC(=O)Nc2cccc(Cl)c2)cc1)c1ccnc(N)n1.Cl [GW830707]	0	10	97.5	100	20	1	15	23	0	0	11	0	20	48	0	3	0	0	11	3
O=C(Nc1n[nH]c2nc(-c3cccc(O)c3)ccc12)C1CC1 [SB-711805]	35	0	52	50	5	21	4	0	0	4	16	0	0	0	17	12	15	11	81	10
